Rows were chosen to be rich in hits. Some 3.4% of all compounds tested hit in one or more screens of this group.
TEAD-YAP inh: TEAD-YAP interaction inhibition, primary screen, TEAD-YAP interaction inhibitor project, luminescence, HEK-TIYL cells; TEAD-Gal4/YAP UAS-luciferase luminescence; inhibition, % at 9.12 µM; 640,000 tested, 1.4% active; AID 1259422, 2018; in the data active = inhibition above about 32%;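 also: 0% = median of test compound wells and 100% = reference inhibitor wells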
GPR151 ag: activators of human GPR151, primary screen, cell-based, PathHunter beta-arrestin, luminescence | activation, % at 11.2 µM | AID 1508602, 2020 | PathHunter beta-arrestin GPR151 cells | 650,000 tested, 1% active | G-protein coupled receptor 151 (Homo sapiens), Q8TDV0; in the data active = activation above about 4.9%;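 also: 0% = median of compound wells and 100% = cells with positive control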
FBW7 activator: FBW7 E3 ligase activators, primary screen, biochemical, AlphaScreen, human. F-box/WD repeat-containing protein 7 (Homo sapiens), Q969H0. AlphaScreen FBW7–phospho-cyclin E peptide binding, activator screen. normalized activity (activation), % at 26.1 µM. 650,000 tested, 0.13% active; in the data active = normalized activity above about 1.9%;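 also: purified mutant Fbw7 with reduced substrate affinity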
MITF inh: MITF inhibitors, primary screen, biochemical, AlphaScreen, human; 650,000 tested, 0.91% active; Microphthalmia-associated transcription factor (Homo sapiens), O75030; inhibition, % at 2.6 µM; AID 1259374, 2018; AlphaScreen MITF homodimerization, bead proximity signal; in the data active = inhibition above about 50%;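 also: 0% = vehicle wells with protein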
Target sequence (O75030 whole entry, looked up): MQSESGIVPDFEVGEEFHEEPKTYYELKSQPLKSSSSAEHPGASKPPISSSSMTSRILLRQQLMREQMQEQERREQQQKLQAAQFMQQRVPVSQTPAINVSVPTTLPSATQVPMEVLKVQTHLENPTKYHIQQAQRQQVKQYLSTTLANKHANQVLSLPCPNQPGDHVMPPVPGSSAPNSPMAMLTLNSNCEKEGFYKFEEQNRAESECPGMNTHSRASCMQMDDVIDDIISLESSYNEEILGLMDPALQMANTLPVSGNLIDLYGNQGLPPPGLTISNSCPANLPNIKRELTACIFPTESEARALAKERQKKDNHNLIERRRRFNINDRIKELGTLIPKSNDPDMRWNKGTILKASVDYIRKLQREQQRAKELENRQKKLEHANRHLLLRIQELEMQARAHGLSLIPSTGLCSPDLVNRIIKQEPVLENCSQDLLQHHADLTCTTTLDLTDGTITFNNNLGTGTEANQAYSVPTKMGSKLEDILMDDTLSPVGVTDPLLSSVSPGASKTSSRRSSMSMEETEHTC
The depositor's hits bear a star; . = no result shown; ! = not active in a repeat.

SMILES	TEAD-YAP inh	GPR151 ag	FBW7 activator	MITF inh
COc1ccc(/C(C)=N\NC(=O)c2cc(-c3c(C)nn(-c4ccccc4)c3C)n[nH]2)cc1	44.4*	-0.6	0.2	15.4
c1ccc(-c2cc(NC3CC3)nc(-c3ccccn3)n2)cc1	92.3*	-1.0	-0.9	5.7
COC(=O)Nc1nc2ccc(C(=O)c3ccc(F)cc3)cc2[nH]1	34.7*!	0.1	0.2	11.6
CCN1CCN(C(=O)c2cc(C(C)C)n(-c3nc4ccccc4s3)n2)CC1	81.4*	-0.2	-0.3	-3.9
Cc1ccc(C(C)CCN2CCOc3ccc(CN4CCC(O)CC4)cc3C2)o1 (stereo not drawn)	3.7	-0.1	0.6	0.9
Oc1ccc(-c2cnc3ccc(NCc4ccco4)nn23)cc1	46.6*	-0.4	-0.1	5.7
C=CCn1c(SCc2ccccc2Cl)nc2c1c(=O)[nH]c(=O)n2C	53.3*	-0.3	0.2	8.7
COc1cc(/C=C2/C(=O)N(C)c3ccccc32)cc(OC)c1O	40.7*	0.2	0.1	19.4
OC(CN1C2=NCCN2c2ccccc21)c1ccc2c(c1)OCO2 (stereo not drawn)	54.7*	0.2	-0.2	-0.5
Cc1ccccc1S(=O)Cc1ccc(C(=O)N2CCN(c3ccccn3)CC2)o1 (stereo not drawn)	42.2*	1.0	0.1	15.0
CC1=NN(c2ccc(C)cc2C)C(=O)C12C(c1ccccc1Cl)C21C(=O)N(c2ccc(Cl)cc2C)N=C1C (stereo not drawn)	12.8	-0.2	-0.3	11.9
Cc1cc(/C=C2/NC(=O)N(c3cccc(Cl)c3)C2=O)c(C)n1C	55.4*	-1.4	-0.1	0.6
Cc1ccccc1-n1c(SCC(=O)NCCc2ccc(S(N)(=O)=O)cc2)nc2n[nH]c(C)c2c1=N	-3.6	0.0	0.3	17.3
NC(=O)c1ccc(-c2cc(NCCc3ccc(O)cc3)ncn2)cc1	5.1	-0.9	-0.1	9.2
CCOC(=O)c1[nH]c(C)c(C(=O)c2ccc(Cl)cc2)c1C	40.2*	2.0	-0.1	12.7
CC(CO)Nc1c2ccccc2nc2ccccc12 (stereo not drawn)	37.6*	-0.5	0.0	-4.9
Cc1c(C#N)c(O)n(CCO)c(=O)c1N=Nc1ccccc1C(=O)O	12.0	-1.5	0.1	16.3
COc1ccc(-c2noc(C(C)c3ccc([N+](=O)[O-])cc3)n2)cc1OC (stereo not drawn)	11.8	1.0	-0.1	6.5
CCCOc1ccc(/C=N/NC(=O)Cc2cn3ccsc3n2)c(O)c1	-22.8	0.1	-0.2	1.5
COc1cc(OC)cc(C(=O)Nc2sc3c(c2C(N)=O)CCN(C(C)C)C3)c1	-5.0	1.5	-0.1	-5.9
COc1ccc(S(=O)(=O)N2c3cc(C)ccc3C(C)=CC2(C)C)cc1	62.8*	0.7	0.0	6.4
COc1ccc(NS(=O)(=O)c2c(C)cc(C)cc2C)cc1OC	45.1*	0.4	-0.1	3.5
CN(C)Cc1ccc2c(sc3nc4n(c(=O)c32)CCCCC4)c1O	53.3*	-1.4	-0.1	8.3
CC(Cn1c(C(C)C)nc2ccccc21)C(=O)O (stereo not drawn)	0.9	0.1	-0.2	-9.2
CNS(=O)(=O)c1cccc(C(=O)OCC(=O)c2cc(C)n(Cc3cccs3)c2C)c1	58.4*	0.6	0.1	-6.9
SMILES	TEAD-YAP inh	GPR151 ag	FBW7 activator	MITF inh
O=C(O)COc1ccc(/C=C2/C(=O)Nc3cc(Cl)ccc32)cc1	2.8	1.4	0.1	10.2
CC(=O)N1CCN(c2ccccc2NC(=O)c2ccc(C)cc2)CC1	2.4	0.0	0.5	-0.1
CCOc1ccc(-n2c(SCC(=O)N3CCCC3)nc3c(c2=O)SCC3)cc1	-2.4	-0.8	-0.1	-10.6
CS(=O)(=O)NCC(c1cccs1)S(=O)(=O)c1ccc(F)cc1 (stereo not drawn)	5.8	-1.9	-0.1	1.7
O=C1CSC(=S)N1N1C(=O)c2ccc([N+](=O)[O-])cc2C1=O	8.1	4.7	-0.1	13.6
CCOc1ccc(S(=O)(=O)N(CC(=O)N2CCN(c3ccccc3OC)CC2)c2ccccc2)cc1	13.0	-0.3	0.0	-3.1
C=CCN(CC=C)CCOc1ccc(C)cc1OC	-5.3	-0.1	-0.5	24.6
COc1cc(C2CC(=O)c3c(ccc4ccccc34)N2)ccc1OCc1ccccc1 (stereo not drawn)	-15.3	0.2	0.0	18.4
COc1ccc(/C=C/C2=NN(c3ccccc3)C(c3ccc(OC)cc3OC)C2)c(OC)c1 (stereo not drawn)	1.8	0.8	2.7*	-55.0
COc1ccc(N2CCN(S(=O)(=O)c3cccc(OC)c3)CC2)cc1	-4.6	4.0	0.0	10.0
C[C@H](Nc1nc(-c2cccc3ncccc23)cnc1N)c1ccccc1	59.7*	-0.7	0.1	13.6
COCCn1c(C)cc2c(c1=O)C(c1ccc(Cl)cc1)C(C(=O)OC)=C(N)O2 (stereo not drawn)	7.6	0.0	-0.1	-2.9
COC(=O)C(=O)Nc1nc2ccc(C(=O)c3ccccc3C(=O)OC(C)C)cc2[nH]1	52.0*	2.1	-0.1	-14.4
COc1ccc(CN2CCN(C3CCCC3)CC2)cc1Br	2.2	-0.8	-0.1	23.1
O=C(O)C1C2CC=CC2c2cc(Oc3ccccc3)cc3c2N1CC1CC=CC31 (stereo not drawn)	-1.5	0.1	2.3*	0.3
O=C(Nc1ccc(I)cc1)c1cc(Cl)ccc1[N+](=O)[O-]	12.8	-0.7	0.2	-0.2
Cc1ccc2ncnc(NCCc3ccccc3)c2c1	49.6*	0.6	-0.3	11.0
O=C(Cn1c2ccccc2c(=O)c2cc(Cl)ccc21)Nc1cccc(C(F)(F)F)c1	6.2	-0.7	-0.1	14.8
COc1cccc(C2NC(=O)NC(C)=C2C(=O)OC2CCCCC2)c1 (stereo not drawn)	-6.6	0.1	0.5	-0.2
COc1cc(C(Nc2ccccn2)c2ccc3cccnc3c2O)cc(Br)c1OC (stereo not drawn)	76.2*	-0.1	-0.1	18.9
CCCCNS(=O)(=O)c1ccc(OCC(=O)NC(C)(C)C)cc1	9.2	-0.3	0.0	-0.6
CCC(=O)N1CCCc2ccc(NC(=O)NCc3cccc4ccccc34)cc21	-7.0	1.2	14.4*	7.5
Cc1ccc(C(=O)/C=C/Nc2ccc(Br)cc2F)o1	77.2*	-0.5	-0.2	6.2
COc1ccccc1N1CCN(c2ccc(-c3ccccc3)nn2)CC1	87.9*	-4.8	-0.2	3.1
COCCNC(=O)CNC(=O)c1nn(-c2ccc(OC)c(Cl)c2)c(=O)c2ccccc12	-6.8	0.1	0.0	9.5
SMILES	TEAD-YAP inh	GPR151 ag	FBW7 activator	MITF inh
CCN(Cc1ccccc1)C(=O)c1sc2nc3n(c(=O)c2c1C)CCCC3	37.2*	1.5	0.6	10.4
Oc1ccccc1/C=N\Nc1ccccn1	-69.7	1.5	-0.9	81.8*
O=C(Nc1cc(Cl)ccc1O)c1ccc(Cl)c(C(=O)c2ccc(Cl)cc2)c1	32.7*	-0.6	0.3	16.3
COC(=O)c1ccc(C(=O)Nc2nc3c(s2)CCCC3)cc1	-76.9	-4.1	0.0	-9.9
COc1ccc2c(c1)CC(c1nc3cc(-c4cn[nH]c4C)ccc3c(=O)[nH]1)CO2 (stereo not drawn)	39.8*	1.4	0.2	9.8
CCCCN(CC)C(=O)c1c[nH]c2ccc(S(=O)(=O)N(C)c3ccc(Cl)cc3)cc2c1=O	-1.0	0.8	0.0	-3.6
CCc1ccc([C@H]2C[C@H](C(F)(F)F)n3ncc(C(=O)NCc4ccc(OC)cc4)c3N2)cc1	.	1.6	.	.
CCOc1ccccc1N1CCN(C(=O)c2c(C)c(-c3ccc(Cl)cc3Cl)nc3ccccc23)CC1	-5.9	-0.4	0.0	-1.2
CCOC(=O)C1=C(Cc2ccc(OC)cc2)C(=O)c2ccccc2C1=O	46.2*	-0.9	0.2	11.8
O=C1c2ccc3c4c(ccc(c24)C(=O)N1CCOc1ccccc1)C(=O)N(CCOc1ccccc1)C3=O	-12.3	0.4	-0.1	4.8
Cc1cc(N/N=C/c2ccc(O)c(C)c2O)nc(-c2ccccc2O)n1	42.3*	0.4	0.2	-1.9
COc1ccc(NC(=O)NCc2noc3ccccc23)c(OC)c1	2.9	0.9	-0.2	-6.0

High-throughput results deposited in PubChem by The Scripps Research Institute Molecular Screening Center.
